Test results: PubChem BioAssay AID1159580 (chemical genetic matrix, 2015)
Out of some 5,500 compounds screened, about 2,000 (36%) were called active. Not shown: some 18% with an inconclusive outcome. Rule as the data show it: active = normalized growth mostly below about 0.91 (no sharp cut-off); inconclusive = no clear call, values can overlap the other calls; inactive = mostly above about 0.92. This is one part of the list.

Assay: chemical genetic growth profiling, strain panel (AID 1159580);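 also: tested at 20 µM; growth read once vehicle control cultures reached saturation at 30 °C; 1 = growth at the plate median or of vehicle wells; lower values mean less growth of the strain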
Settings: S. cerevisiae deletion strains, growth OD

Measured: normalized growth

C#CCN[C@H](C)Cc1ccccc1
inactive: locus YAL040C, strain CLN3, active compounds read low 1 | locus YCL061C, strain MRC1 (second series), active compounds read low 0.992 | locus YDR150W, strain NUM1, active compounds read low 0.997 | locus YDR363W, strain ESC2, active compounds read low 1.01 | locus YER002W, strain NOP16, active compounds read low 0.996 | locus YGR078C, strain PAC10, active compounds read low 0.987 | locus YJR075W, strain HOC1, active compounds read low 0.994 | locus YNL128W, strain TEP1, active compounds read low 0.998 | locus YNL153C, strain GIM3, active compounds read low 1 | locus YNL175C, strain NOP13, active compounds read low 0.997 | locus YNL197C, strain WHI3, active compounds read low 0.982 | locus YNL224C, strain SQS1, active compounds read low 0.995 | locus YNL322C, strain KRE1, active compounds read low 0.998 | locus YOR083W, strain WHI5 (second series), active compounds read low 1.03 | locus YPL241C, strain CIN2, active compounds read low 0.999
